For six sequences, binding signal results are on record in PMC8384837, “Expanding the binding specificity for RNA recognition by a PUF domain”.

One assay has as its target PUM1 PUF domain R5-RAG (Homo sapiens, UniProt Q14671 828-1176, C1007R;R1008A;Q1011G). In words: yeast three-hybrid, YBZ-1, SC-Leu-His + 0.5 mM 3-AT, 4 days. The note with it: tags: N-Gal4 AD-HA kept; label: inside an RPR1-promoter hybrid RNA with tandem MS2 sites; ssRNA. The gist of the method: (§1)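 Pumilio-1 PUF domain libraries, randomized (NNK) at the three base-contacting residues of each repeat, were co-expressed with matching RNA elements from a centromeric plasmid in strain YBZ-1 (LexA–MS2 coat fusion, HIS3 reporter). Transformants were plated on SC-Leu (input) and SC-Leu-His + 0.5 mM 3-AT (selection) for four days, and repeat regions were PCR-amplified and Illumina-sequenced. The interaction score is the log2 change in variant frequency from input to selection, with pseudocount 1 where absent.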
For the sequence “GGCUAGAACUAGUGGAUCCCCCGGCGCCCGGCGGCUCGAGCCCGGGUAAGUGUUAAUAGUCUGCAUGCCGCCGGGCGCCAUGCCUGCAGGUCGACUCUAGAAAACAUG”, the binding signal is 3.37 log2 enrichment (interaction score).

With “GGCUAGAACUAGUGGAUCCCCCGGCGCCCGGCGGCUCGAGCCCGGGUAAGUGUAAAUAGUCUGCAUGCCGCCGGGCGCCAUGCCUGCAGGUCGACUCUAGAAAACAUG”, the binding signal was 0.1 log2 enrichment (interaction score).

As for “GGCUAGAACUAGUGGAUCCCCCGGCGCCCGGCGGCUCGAGCCCGGGUAAGUGUGAAUAGUCUGCAUGCCGCCGGGCGCCAUGCCUGCAGGUCGACUCUAGAAAACAUG”, the binding signal was 0.18 log2 enrichment (interaction score).

Consider “GGCUAGAACUAGUGGAUCCCCCGGCGCCCGGCGGCUCGAGCCCGGGUAAGUGUCAAUAGUCUGCAUGCCGCCGGGCGCCAUGCCUGCAGGUCGACUCUAGAAAACAUG”, for which the binding signal was 3.6 log2 enrichment (interaction score).

The next assay deals with PUM1 PUF domain R5-RRK (Homo sapiens, UniProt Q14671 828-1176, C1007R;Q1011K). Described as above. The note with it: tags: N-Gal4 AD-HA kept; label: inside an RPR1-promoter hybrid RNA with tandem MS2 sites; ssRNA. The gist of the method: as §1
On to “GGCUAGAACUAGUGGAUCCCCCGGCGCCCGGCGGCUCGAGCCCGGGUAAGUGUUAAUAGUCUGCAUGCCGCCGGGCGCCAUGCCUGCAGGUCGACUCUAGAAAACAUG”, for which the binding signal was 4.7 log2 enrichment (interaction score).

“GGCUAGAACUAGUGGAUCCCCCGGCGCCCGGCGGCUCGAGCCCGGGUAAGUGUAAAUAGUCUGCAUGCCGCCGGGCGCCAUGCCUGCAGGUCGACUCUAGAAAACAUG”: the binding signal is 1.82 log2 enrichment (interaction score).

Regarding “GGCUAGAACUAGUGGAUCCCCCGGCGCCCGGCGGCUCGAGCCCGGGUAAGUGUGAAUAGUCUGCAUGCCGCCGGGCGCCAUGCCUGCAGGUCGACUCUAGAAAACAUG”, the binding signal is 1.4 log2 enrichment (interaction score).

As to “GGCUAGAACUAGUGGAUCCCCCGGCGCCCGGCGGCUCGAGCCCGGGUAAGUGUCAAUAGUCUGCAUGCCGCCGGGCGCCAUGCCUGCAGGUCGACUCUAGAAAACAUG”, the binding signal was 4.43 log2 enrichment (interaction score).

The next assay has as its target PUM1 PUF domain R3-IFG (Homo sapiens, UniProt Q14671 828-1176, C935I;R936F;Q939G). Described as above. The note with it: tags: N-Gal4 AD-HA kept; label: inside an RPR1-promoter hybrid RNA with tandem MS2 sites; ssRNA. Summed up: as §1
As to “GGCUAGAACUAGUGGAUCCCCCGGCGCCCGGCGGCUCGAGCCCGGGUAAGUGUAAUUAGUCUGCAUGCCGCCGGGCGCCAUGCCUGCAGGUCGACUCUAGAAAACAUG”, the binding signal is 3.79 log2 enrichment (interaction score).

For “GGCUAGAACUAGUGGAUCCCCCGGCGCCCGGCGGCUCGAGCCCGGGUAAGUGUAAGUAGUCUGCAUGCCGCCGGGCGCCAUGCCUGCAGGUCGACUCUAGAAAACAUG”, the binding signal was 5.86 log2 enrichment (interaction score).

In the case of “GGCUAGAACUAGUGGAUCCCCCGGCGCCCGGCGGCUCGAGCCCGGGUAAGUGUAAAUAGUCUGCAUGCCGCCGGGCGCCAUGCCUGCAGGUCGACUCUAGAAAACAUG”, the binding signal was 3.21 log2 enrichment (interaction score).
